Measured values as given in ChEMBL document CHEMBL1201862, “PubChem BioAssay data set” (2004).
Screen size: about 400,000 compounds; about 2,100 (0.53%) were called active. Roughly 14% stayed inconclusive and do not appear here. No rule for the calls is given here. The sample as a whole holds a higher share of actives than the screen did.

Each compound was assayed against Ataxin-2 (Homo sapiens) (UniProt Q99700) (assay: qHTS for Inhibitors of ATXN expression.).
Assay type: functional

Ataxin-2 (Homo sapiens), sequence (Q99700 whole entry): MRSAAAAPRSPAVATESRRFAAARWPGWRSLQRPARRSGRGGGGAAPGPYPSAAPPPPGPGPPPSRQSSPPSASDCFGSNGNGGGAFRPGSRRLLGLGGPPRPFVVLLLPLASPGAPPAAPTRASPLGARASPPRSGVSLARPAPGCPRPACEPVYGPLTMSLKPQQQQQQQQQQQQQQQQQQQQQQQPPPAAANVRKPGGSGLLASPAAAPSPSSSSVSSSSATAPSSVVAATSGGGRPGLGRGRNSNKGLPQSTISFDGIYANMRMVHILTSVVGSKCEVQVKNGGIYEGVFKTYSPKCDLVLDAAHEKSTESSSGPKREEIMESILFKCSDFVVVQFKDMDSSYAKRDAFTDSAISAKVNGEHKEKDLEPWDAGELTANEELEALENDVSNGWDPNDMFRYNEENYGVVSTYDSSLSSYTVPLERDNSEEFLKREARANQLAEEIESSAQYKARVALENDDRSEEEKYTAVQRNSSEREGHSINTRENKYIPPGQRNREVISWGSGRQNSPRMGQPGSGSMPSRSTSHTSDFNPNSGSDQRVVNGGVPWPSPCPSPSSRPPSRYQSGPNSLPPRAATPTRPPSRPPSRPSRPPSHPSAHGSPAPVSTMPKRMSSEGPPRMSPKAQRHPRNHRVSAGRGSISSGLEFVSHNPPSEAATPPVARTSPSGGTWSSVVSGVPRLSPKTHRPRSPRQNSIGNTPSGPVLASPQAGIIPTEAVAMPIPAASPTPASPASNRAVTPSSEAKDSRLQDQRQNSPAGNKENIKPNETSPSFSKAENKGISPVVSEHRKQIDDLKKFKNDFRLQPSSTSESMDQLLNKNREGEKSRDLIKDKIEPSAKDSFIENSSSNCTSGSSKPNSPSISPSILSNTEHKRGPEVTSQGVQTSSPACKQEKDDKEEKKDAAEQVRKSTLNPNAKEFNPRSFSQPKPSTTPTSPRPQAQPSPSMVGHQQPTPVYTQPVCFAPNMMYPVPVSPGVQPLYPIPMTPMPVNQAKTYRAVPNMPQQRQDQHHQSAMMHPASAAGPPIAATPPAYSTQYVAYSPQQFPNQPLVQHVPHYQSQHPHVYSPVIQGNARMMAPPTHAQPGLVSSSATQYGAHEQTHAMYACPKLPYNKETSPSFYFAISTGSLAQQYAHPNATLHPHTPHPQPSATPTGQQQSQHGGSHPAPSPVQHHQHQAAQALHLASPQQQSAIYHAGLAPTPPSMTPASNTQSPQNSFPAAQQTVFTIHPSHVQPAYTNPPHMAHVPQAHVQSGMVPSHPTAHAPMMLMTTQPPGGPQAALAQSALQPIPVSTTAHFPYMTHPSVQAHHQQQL

Structure (SMILES)	Potency
O=C1CN2CCC1C/C2=C\c1ccnc2c(Cl)cccc12 (stereo not given)	inactive
COc1ccc(NC(=O)c2ccc(NC(=O)CCS(=O)(=O)c3cccs3)cc2)cc1Cl	39.8 µM (active)
CCN1CCCC(OC(=O)c2cc(-c3ccc(C)cc3)nc3ccccc23)C1 (stereo not given)	inactive
Cc1cccn2c(=O)c3cc(C(=O)NC4CCCC4)c(=N)n(Cc4ccc(F)cc4)c3nc12	inactive
CCO/C(O)=C(\C#N)c1cc(C)c2ccccc2n1	inactive
Nc1c(C(=O)NCCN2CCOCC2)c2nc3ccccc3nc2n1CCc1ccccc1F	inactive
NS(=O)(=O)c1cccc(NC(=O)CSc2n[nH]c(-c3cccs3)n2)c1	inactive
COc1ccccc1NC(=O)N1CCN(c2ccc3nnc(-c4ccc(F)cc4)n3n2)CC1	25.1 µM (active)
CC(=O)Cc1cc(O)c2ccccc2c1OC(=O)c1ccccc1	inactive
C=CCN(CC=C)CCOc1cccc(Oc2ccccc2)c1	inactive
COC(=O)CC1C(=O)NCCN1C(=O)CSc1nc2ccccc2c(=O)n1CC(C)C (stereo not given)	inactive
COc1cc2cc(C(=O)N3CCN(Cc4ccc5c(c4)OCO5)CC3)c(=O)oc2cc1OC	inactive
CCN/N=C(\Cc1nc2ccccc2[nH]1)c1ccccc1	inactive
CCOC(=O)c1cc2c(=O)n3ccccc3nc2n(CCCOC)/c1=N\C(=O)C(C)(C)C	inactive
Cc1ccc(C(=O)N/C(=C/c2ccc(-c3ccc([N+](=O)[O-])cc3)o2)C(=O)NCCCN(C)C)cc1	inactive
Cc1nc2ccccc2c2c(N)c3ccccc3n12	inactive
COc1cc(CNCCc2c[nH]c3ccccc23)ccc1OCc1ccc(F)cc1	35.5 µM (active)
Cc1cc(S(=O)(=O)c2ccc([N+](=O)[O-])cn2)ccc1Br	29.9 µM (active)
c1ccc2cc3c(NCCN4CCOCC4)ccnc3cc2c1	inactive
CCOC(=O)C(C)(C)N(Cc1cccc(C)c1)S(=O)(=O)c1ccc(Cl)c([N+](=O)[O-])c1	39.8 µM (active)
CCOC(=O)c1cccc(Nc2nc(C(=O)OCC)nc3ccccc23)c1	39.8 µM (active)
COCc1cc(C)nc2sc(C(=O)Nc3ccccc3C)c(N)c12	inactive
O=C(Cc1ccc(Br)cc1)N(Cc1ccccc1)c1ccccn1	inactive
Cn1c(N)c(C(=O)COC(=O)CC(NC(=O)c2ccccc2Cl)c2ccccc2)c(=O)n(C)c1=O (stereo not given)	inactive
COc1ccccc1Sc1ccccc1/C=N/NC(N)=O	39.8 µM (active)

Structure (SMILES)	Potency
COc1ccc2sc(N(CCCN(C)C)C(=O)c3ccc(S(=O)(=O)N4CCCc5ccccc54)cc3)nc2c1	39.8 µM (active)
COCCn1c(-c2ccc(-c3ccc([N+](=O)[O-])cc3Br)o2)nc2c1c(=O)[nH]c(=O)n2CC(C)C	inactive
CN(C)CCNC(=O)C1CCN(Cc2cc3ccccc3n2Cc2ccccc2)CC1	28.2 µM (active)
CC(C)(C)c1ccc2c(c1)N(CC(=O)N1CCCC1)C(=O)CO2	inactive
COC(=O)c1c(NC(=O)c2ccc(S(=O)(=O)N(C)C3CCCCC3)cc2)sc2c1CCN(C)C2	inactive
CC(C)OCCCn1c(NN)nc2ccccc2c1=O	inactive
COC(=O)Cn1nnnc1-c1nc2cc(C)c(C)cc2nc1O	inactive
C[C@H](O)[C@@H]1CN2CCc3c([nH]c4ccccc34)[C@@H]2C[C@@H]1N(C)C(=O)OCc1ccccc1	inactive
CN1CCN(/N=C/c2ccc(-c3ccc([N+](=O)[O-])cc3Cl)o2)CC1	inactive
Cc1noc(C)c1CSCC(=O)Nc1ccc(S(C)(=O)=O)cc1	inactive
O=C(/C=C/Sc1ccccc1)c1ccc(Cl)cc1	11.2 µM (active)
Cc1ccc(S(=O)(=O)N2CCCc3cc(NS(=O)(=O)c4ccc(F)cc4)ccc32)cc1	39.8 µM (active)
CCOC(=O)C1CCCN(S(=O)(=O)c2ccc3c4c(cccc24)C(=O)N3CC)C1 (stereo not given)	inactive
CCOC(=O)c1c(NC(=O)c2ccc(S(=O)(=O)N3CCC(C)CC3)cc2)sc2c1CCN(C(C)C)C2	inactive
Cc1nc(C)c(C(=O)N2CCCC(C(=O)c3ccc4ccccc4c3)C2)s1 (stereo not given)	28.2 µM (active)
CN(C)c1ccc(/C=C/c2nc(O)c3ccccc3n2)cc1	inactive
O=C(c1nc2n(n1)C(c1ccc(Cl)cc1)C=C(c1ccccc1)N2)N1CCOCC1 (stereo not given)	inactive
COc1cc(/C=C/C=C2/CC/C(=C/C=C/c3ccc(O)c(OC)c3)C2=O)ccc1O	13.4 µM (active)
Cc1cccn2c(=O)c(C=O)c(N3CCCCC3)nc12	inactive
CCOC(=O)c1c(-c2ccc(C)o2)csc1NC(=S)NC(=O)N(C)C	39.8 µM (active)
O=C(NCc1ccc(F)cc1)c1cccc2c1C(=O)c1ccc(N3CCC(Cc4ccccc4)CC3)cc1S2(=O)=O	inactive
O=C(/C=C/Nc1ccccc1Oc1ccccc1)c1ccco1	inactive
CC(=O)Nc1ccc(S(=O)(=O)Nc2nc3nc(-c4ccccc4)cc(-c4ccccc4)n3n2)cc1	inactive
COc1ccc(CN2CCCC(C(=O)N3CCCCC3)C2)cc1 (stereo not given)	inactive
COc1ccc(-n2c(=O)/c(=C\c3cccs3)s/c2=C(/C#N)C(=O)NCCN2CCOCC2)cc1	inactive

Structure (SMILES)	Potency
Cc1ccc(C(=O)Nc2ccc3c(c2)OCO3)cc1NC(=O)c1ccco1	inactive
CCOc1ccc(C(=O)CCN2CCOCC2)cc1	39.8 µM (active)
Cc1ccc2[nH]c(CSc3nc(C)cc(C)c3C#N)nc2c1	inactive
Cn1ccnc1C(=O)C1CCCN(Cc2c[nH]nc2-c2ccc(-c3ccccc3)cc2)C1 (stereo not given)	inactive
C=COC(=O)c1sc2nc(C)cc(C)c2c1N	inactive
CCc1nnc(NC(=O)c2ccc(S(=O)(=O)N(CCOC)CCOC)cc2)s1	inactive
N=C(N)Nc1nc(-c2ccccc2)c2ccccc2n1	1.41 µM (active)
Cc1ccc(/C=N/Nc2ccc3ccccc3n2)o1	inactive
COc1ccccc1NC(=O)c1ccc(-n2ccnc2)c([N+](=O)[O-])c1	inactive
COC(=O)C1CCN(C(=O)COC(=O)c2ccc(N3CCCC3=O)cc2)CC1	inactive
CCOC(=O)Cn1cc(/C=N/NC(=O)c2cc3ccccc3o2)c2ccccc21	inactive
CCC(C)NCC(=O)Nc1ccc(-c2nc3cc(NC(=O)CNC(C)CC)ccc3o2)cc1 (stereo not given)	22.4 µM (active)
COc1ccccc1N1CCN(c2nc(CNC(=O)c3ccc4c(c3)OCO4)nc3ccccc23)CC1	28.2 µM (active)
O=C(NC1CCC(O)CC1)c1cc(-c2ccco2)nc2ccccc12 (stereo not given)	inactive
CC(C)OC(=O)c1ccc(NCc2cc(O)ccc2O)cc1	29.9 µM (active)
COc1cccc(Nc2nc(C(N)Cc3ccc(C(F)(F)F)cc3)cs2)n1 (stereo not given)	31.6 µM (active)
Cn1nc(C(=O)OCC(=O)Nc2ccccc2OC(F)F)c2ccccc2c1=O	inactive
COCCNc1oc(/C=C/c2cccs2)nc1S(=O)(=O)c1ccccc1	inactive
O=C1C=CC2(O[C@H](c3ccccc3)[C@@H](c3ccccc3)O2)[C@H](Sc2ccccc2O)C1	2 µM (active)
C=CCn1c(S)nnc1-c1oc2nc(-c3ccccc3)cc(-c3ccccc3)c2c1N	inactive
N#Cc1cc2c(nc1SCC(=O)Nc1nccs1)CCCCC2	inactive
OC[C@@H]1[C@@H](c2ccc(F)cc2)C(c2ccccc2)=NN1c1ccccc1	inactive
Cc1oc2ccc(O)c(CN3CCCC3)c2c1C(=O)Nc1ccc(C(C)C)cc1	15.8 µM (active)
COc1ccc(CN2C(=O)c3cccnc3C2=O)cc1S(=O)(=O)N1CCOc2ccccc21	inactive
Fc1ccc(-c2nnc3ccc(N4CCc5ccccc5C4)nn23)cc1	35.5 µM (active)

Structure (SMILES)	Potency
COc1ccc(-c2cn3nc(SCC(=O)NCC4CCCO4)ccc3n2)cc1 (stereo not given)	inactive
O=C1c2ccccc2S(=O)(=O)c2cc(N3CCC(C(=O)N4CCCCC4)CC3)ccc21	inactive
COc1ccc(CCNC(=S)NC(=O)c2cc(OC)c(OC)c(OC)c2)cc1OC	inactive
O=C(Nc1cccc(-c2cn3ccccc3n2)c1)c1cccc(Cl)c1	39.8 µM (active)
Cc1cc(C)cc(CC2CC(=O)N(c3cc(C)ccc3C)C2=O)c1 (stereo not given)	inactive
CC[C@H](C)/C=C/C1=CC2=C(Cl)C(=O)[C@@]3(C)OC(=O)C(C(=O)[C@H](C)[C@@H](C)O)=C3C2=CO1	11.9 µM (active)
Cc1ccc(C(=O)O)cc1-c1ccc(/C=C2\SC(=O)N(CC(=O)Nc3ccc4c(c3)OCO4)C2=O)o1	inactive
CCCc1cc(=O)oc2c(C)c(O[C@@H]3O[C@H](CO)[C@@H](O)[C@H](O)[C@H]3O)ccc12	inactive
Cc1ccc2nc(N3CC(C)OC(C)C3)nc(-c3ccccc3)c2c1 (stereo not given)	inactive
COc1cc(CNCCCN2CCOCC2)cc(Br)c1OCc1ccc(Cl)cc1	33.6 µM (active)
COc1ccccc1Cc1c(-c2ccc(OC)c(OC)c2)nc2ccc(Cl)cn12	39.8 µM (active)
N#C/C(=C\c1ccc2c(c1)OCCO2)C(=O)Nc1nccs1	inactive
CCCCn1c(N)c(N(CCOC)C(=O)CN2c3ccccc3CC2C)c(=O)[nH]c1=O (stereo not given)	inactive
Cc1ccc(CNS(=O)(=O)c2ccc3c(c2)CCN3C(=O)CCCC(=O)O)cc1	inactive
C=CCn1/c(=N/C(=O)c2sc3ccccc3c2Cl)sc2cc(S(N)(=O)=O)ccc21	12.6 µM (active)
CC(C)=CC(=O)N1CCC(N2CCC(C(=O)N3CCOCC3)CC2)CC1	inactive
N#Cc1c(-c2cccc(Br)c2)cc(-c2ccco2)nc1O	inactive
CC1CCCCN1S(=O)(=O)c1ccc(C(=O)N(CCCN(C)C)c2nc3ccc(Br)cc3s2)cc1 (stereo not given)	39.8 µM (active)
O=C(c1cnn(-c2ccccc2)c1)c1ccccc1O	inactive
COc1ccc(S(=O)(=O)N(C)C[C@@H]2OCCCC[C@@H](C)Oc3ccc(NC(=O)NC(C)C)cc3C(=O)N([C@H](C)CO)C[C@@H]2C)cc1	inactive
Nc1c(C(=O)Nc2ccccc2F)sc2nc(-c3ccco3)ccc12	inactive
N#C/C(=C\c1ccc(N2CCCCC2)o1)C(=O)Nc1cccc(Br)c1	inactive
Cc1cc(OCC(=O)OCC(=O)NC2CCCCCC2)ccc1Cl	inactive
Cc1cc(C(=O)NNc2c(Cl)cccc2Cl)no1	inactive
COc1ccc(CNC(=O)CNS(=O)(=O)c2cccs2)cc1	inactive
